Where “and” joins values, the source holds several entries; their conditions need not be identical. Identical values can stand only once. The panel holds about 79,000 compounds, 15% with a hit somewhere; the sample as a whole holds those more often. Calls of active or inactive are those of the source. Rule as the data show it: active = growth inhibition above about 70%; inactive = the rest.
Legend:
[1] = NCI Yeast Anticancer Drug Screen. Data for the rad52 strain (AID 147);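 also: 0% = growth of vehicle-treated control cultures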; conditions: S. cerevisiae rad52 mutant growth inhibition, active compounds read high
Method in brief: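 Inhibition of yeast growth, referenced to vehicle controls, was the measured output for a strain with defective DNA damage repair.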

[2] = NCI Yeast Anticancer Drug Screen. Data for the wt1 strain (AID 149);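 also: 0% = growth of vehicle-treated wt1 cultures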; conditions: S. cerevisiae wt1 strain (SPY 50644) growth inhibition, active compounds read high
Method in brief: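 Compounds are added to wt1 yeast cultures. Growth is then measured. Inhibition is expressed relative to vehicle-treated controls.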

[3] = NCI Yeast Anticancer Drug Screen. Data for the rad50EPP+ strain (AID 151);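 also: 0% = growth of vehicle-treated control cultures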; conditions: S. cerevisiae rad50 mutant strain, active compounds read high
Method in brief: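 Genetically defined yeast (rad50EPP+, DNA damage repair alteration) is grown with compound, and inhibition of growth is expressed relative to vehicle-treated controls.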

[4] = NCI Yeast Anticancer Drug Screen. Data for the mgt1 strain (AID 153); conditions: S. cerevisiae mgt1 mutant growth inhibition, active compounds read high
Method in brief: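 In the mgt1 strain, test compounds were added and growth inhibition was determined relative to vehicle-treated controls.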

[5] = NCI Yeast Anticancer Drug Screen. Data for the rad50 strain (AID 155);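 also: 0% = growth of vehicle-only cultures of the same strain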; conditions: S. cerevisiae rad50 strain growth inhibition, active compounds read high
Method in brief: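 Inhibition values express reduced yeast growth in compound-treated cultures relative to vehicle-treated controls.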

[6] = NCI Yeast Anticancer Drug Screen. Data for the mec2-1 strain (AID 157); conditions: S. cerevisiae mec2-1 strain, active compounds read high
Method in brief: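 Each compound was tested on mec2-1 yeast, a strain altered in DNA damage repair or cell cycle control. Growth inhibition is reported relative to vehicle.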

[7] = NCI Yeast Anticancer Drug Screen. Data for the rad14 strain (AID 159);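 also: 0% = growth of vehicle-treated control cultures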; conditions: S. cerevisiae rad14 strain growth inhibition, active compounds read high
Method in brief: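 A mutant yeast strain defective in DNA damage repair is treated with compound; inhibition of its growth is scored against untreated, vehicle-exposed cultures.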

[8] = NCI Yeast Anticancer Drug Screen. Data for the sgs1 mgt1 strain (AID 161);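 also: 0% = growth of cultures given vehicle only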; conditions: S. cerevisiae sgs1 mgt1 strain, active compounds read high
Method in brief: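 Inhibition of yeast growth, normalised to vehicle-treated controls, is reported for a strain bearing genetic alterations in DNA damage repair.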

[9] = NCI Yeast Anticancer Drug Screen. Data for the CLN2oe strain (AID 163);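 also: 0% = growth of vehicle-only control cultures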; conditions: S. cerevisiae CLN2oe strain, active compounds read high
Method in brief: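 First, the altered yeast strain was treated with each compound; second, its growth was measured; finally, inhibition was derived by comparison with vehicle controls.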

[10] = NCI Yeast Anticancer Drug Screen. Data for the cln2 rad14 strain (AID 165);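 also: 0% = growth equal to vehicle treated cultures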; conditions: S. cerevisiae cln2 rad14 strain, active compounds read high
Method in brief: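 Test compounds were added to cln2 rad14 yeast cultures; inhibition of growth was then determined by comparison with vehicle treatment.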

[11] = NCI Yeast Anticancer Drug Screen. Data for the bub3 strain (AID 167); conditions: S. cerevisiae bub3 mutant strain, active compounds read high
Method in brief: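 Steps: expose the mutant yeast strain to compound; grow alongside vehicle-treated cultures; measure growth; express inhibition against the vehicle cultures.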

[12] = NCI Yeast Anticancer Drug Screen. Data for the wt2 strain (AID 169);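 also: 0% = growth of vehicle-treated yeast cultures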; conditions: S. cerevisiae wt2 strain growth inhibition, active compounds read high
Method in brief: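 The panel's yeast strains carry defined changes in DNA repair or cell cycle genes. Each strain is grown with compound, and growth loss is scored relative to vehicle.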

[13] = NCI Yeast Anticancer Drug Screen. Data for the mlh1 strain (AID 171);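 also: 0% = growth of vehicle-treated control cultures of the same strain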; conditions: S. cerevisiae mlh1 strain growth inhibition, active compounds read high
Method in brief: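 Inhibition values reflect reduced yeast growth in the presence of compound, referenced to vehicle controls, using a strain chosen for its alteration in DNA repair or cell cycle control.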

[14] = NCI Yeast Anticancer Drug Screen. Data for the sgs1 strain (AID 173);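 also: 0% = growth of vehicle-only control cultures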; conditions: S. cerevisiae sgs1 mutant, active compounds read high
Method in brief: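 Vehicle-treated cultures served as reference for growth inhibition of a yeast strain altered in DNA damage repair or cell cycle control after compound exposure.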

[15] = NCI Yeast Anticancer Drug Screen. Data for the mlh1 rad18 strain (AID 175); conditions: S. cerevisiae mlh1 rad18 strain growth inhibition, active compounds read high
Method in brief: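 Inhibition values reflect reduced growth of mutant yeast versus vehicle-treated controls following compound exposure; the mutations affect DNA damage repair.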

[16] = NCI Yeast Anticancer Drug Screen. Data for the rad18 strain (AID 177); conditions: S. cerevisiae rad18 mutant growth inhibition, active compounds read high
Method in brief: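 Steps: expose repair-mutant yeast to compound; measure growth; express as inhibition relative to vehicle control.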

[17] = at 5.0 µM (retest, dose inferred, filed as 0.5)
[18] = at 50.0 µM (retest, dose inferred, filed as 5.0)

Measured: growth inhibition

COC1=C(N)C(=O)c2nc(-c3nc(C(=O)O)c(C)c(-c4ccc(OC)c(OC)c4O)c3N)ccc2C1=O
active: [1]; at 1.2 µM 97% | [1]; at 3.7 µM 97% | [1]; at 11.0 µM 98% | [1]; at 33.0 µM 98% | [1]; at 100.0 µM 97% | [2]; at 1.2 µM 98% | [2]; at 3.7 µM 99% | [2]; at 11.0 µM 99% | [2]; at 33.0 µM 99% | [2]; at 100.0 µM 98% | [3]; at 1.2 µM 91% | [3]; at 3.7 µM 93% | [3]; at 11.0 µM 94% | [3]; at 33.0 µM 96% | [3]; at 100.0 µM 96% | [4]; at 1.2 µM 97% | [4]; at 3.7 µM 98% | [4]; at 11.0 µM 98% | [4]; at 33.0 µM 98% | [4]; at 100.0 µM 98% | [5]; at 1.2 µM 96% | [5]; at 3.7 µM 97% | [5]; [17] 96% and 98% | [5]; at 11.0 µM 97% | [5]; at 33.0 µM 98% | [5]; [18] 97% and 98% | [5]; at 50.0 µM 93.5% and 92.5% | [5]; at 100.0 µM 97% | [6]; at 1.2 µM 96% | [6]; at 3.7 µM 98% | [6]; [17] 97% and 99% | [6]; at 11.0 µM 99% | [6]; at 33.0 µM 99% | [6]; [18] 98% and 99% | [6]; at 50.0 µM 94% | [6]; at 100.0 µM 98% | [7]; at 1.2 µM 98% | [7]; at 3.7 µM 98% | [7]; at 11.0 µM 98% | [7]; at 33.0 µM 98% | [7]; at 100.0 µM 98% | [8]; [18] 98% and 96% | [8]; at 50.0 µM 94.2% and 93.8% | [9]; at 1.2 µM 89% | [9]; at 3.7 µM 93% | [9]; at 11.0 µM 96% | [9]; at 33.0 µM 97% | [9]; at 100.0 µM 96% | [10]; [18] 98% and 92% | [10]; at 50.0 µM 93% and 92.2% | [11]; at 1.2 µM 95% | [11]; at 3.7 µM 97% | [11]; at 11.0 µM 98% | [11]; at 33.0 µM 97% | [11]; [18] 98% and 93% | [11]; at 50.0 µM 94% and 92.8% | [11]; at 100.0 µM 98% | [12]; at 1.2 µM 91% | [12]; at 3.7 µM 97% | [12]; at 11.0 µM 97% | [12]; at 33.0 µM 98% | [12]; at 100.0 µM 97% | [13]; at 1.2 µM 95% | [13]; at 3.7 µM 98% | [13]; at 11.0 µM 98% | [13]; at 33.0 µM 98% | [13]; at 100.0 µM 97% | [14]; at 1.2 µM 95% | [14]; at 3.7 µM 97% | [14]; at 11.0 µM 98% | [14]; at 33.0 µM 98% | [14]; at 100.0 µM 97% | [15]; [17] 97% and 99% | [15]; [18] 97% and 98% | [15]; at 50.0 µM 93% and 92.5% | [16]; at 1.2 µM 96% | [16]; at 3.7 µM 98% | [16]; at 11.0 µM 98% | [16]; at 33.0 µM 97% | [16]; at 100.0 µM 97%
inactive: [8]; [17] 16% and 59% | [10]; [17] 13% and 49% | [11]; [17] 14% and 30%

— PubChem BioAssay (NCI)
